Screens deposited in PubChem by National Center for Advancing Translational Sciences (NCATS).
FMDV inh: antivirals against foot and mouth disease virus. 410,000 compounds, 1.2% hits. Potency, µM (top dose mostly 57.9 µM), for inactives: at the highest dose activity change, negative = inhibition, hits mostly inhibitors. AID 1159524. FMDV antiviral cell-based qHTS; calls by dose curve; tested in HEK293T cells; also: read-out not given here; potency is read from the fitted curve at half-maximal effect; nearly all actives have a fitted effect of over 45% in size
VACV Venus inh: vaccinia inhibition (Venus reporter); 330,000 compounds, 0.46% hits; Potency, µM (top dose mostly 36.5 µM), without a hit: at the highest dose activity change, negative = inhibition, hits mostly inhibitors; Vaccinia virus Venus reporter expression, fluorescence; AID 720580; calls by dose curve; tested in A549 cells; also: potency is read from the fitted curve at half-maximal effect; nearly all actives have a fitted effect of over 30% in size
HCV inh: blocks hepatitis C virus; Potency, µM (titrated, usually from 41.8 µM), for the others: at the highest dose activity change, negative = inhibition, usual class: inhibitors; 340,000 compounds, 3.4% hits; Huh7.5.1 HCVcc-Cre infection, luciferase reporter, 44 h; also: potency is read from the fitted curve at half-maximal effect
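HCVcc-Cre virus at an moi near 0.5 was added right after compound to cells cultured 4 h from seeding (1,000 cells/well). Luciferase activity was determined 44 h later, 15 min after substrate addition at RT.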
HCMV inh: blocks human cytomegalovirus replication | HFF cells, HCMV-luciferase reporter, 72 h; active compounds read low | activity change, negative = inhibition, % at 57.5 µM | 410,000 compounds, 4.5% hits | AID 1259415; in the data active = activity change below about -60%; inconclusive = no clear call, values can overlap the other calls; inactive = above about -39%
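Compounds were evaluated in HFFs infected with an HCMV luciferase reporter virus (MOI 1 PFU/cell). Luciferase in lysates collected 72 h post infection served as the replication measure.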
VACV mCherry inh: inhibitors of vaccinia virus infection (mCherry reporter signal). Potency, µM (highest dose often 36.5 µM), for inactives: top-dose activity change, negative = inhibition, actives largely listed as inhibitors. 310,000 compounds, 0.63% hits. Vaccinia virus mCherry reporter infection, fluorescence; calls by dose curve; tested in A549 cells; also: potency is read from the fitted curve at half-maximal effect; nearly all actives have a fitted effect of over 35% in size
FBPA Giardia inh: inhibitors of Giardia lamblia fructose-1,6-bisphosphate aldolase | purified Giardia FBPA | Potency, µM (series often up to 59.6 µM), for inactives: at the highest dose activity, negative = inhibition, hits mostly inhibitors | 290,000 compounds, 0.71% hits; also: potency is read from the fitted curve at half-maximal effect; nearly all actives have a fitted effect of over 55% in size
Target sequence (A8B2U2 whole entry, looked up): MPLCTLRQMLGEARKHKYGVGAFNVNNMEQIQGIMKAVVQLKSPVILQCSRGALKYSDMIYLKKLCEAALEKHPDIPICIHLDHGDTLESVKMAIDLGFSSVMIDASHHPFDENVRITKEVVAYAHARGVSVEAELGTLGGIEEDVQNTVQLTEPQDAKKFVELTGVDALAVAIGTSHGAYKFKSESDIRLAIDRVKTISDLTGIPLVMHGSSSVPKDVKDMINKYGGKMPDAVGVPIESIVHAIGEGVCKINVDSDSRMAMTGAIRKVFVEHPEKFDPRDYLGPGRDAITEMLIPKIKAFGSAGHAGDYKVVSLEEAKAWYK
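Giardia FBPA (40 nM reagent) was preincubated 10 min at RT with compound (up to 57.5 uM final), then substrate plus GAPDH/TPI/NAD/arsenate coupling system with diaphorase/resazurin was added; resorufin fluorescence (525/598 nm) was read after 20 min.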
Numbers without * were called inactive; i = inactive; ? = inconclusive; · = not tested or not shown; ! = not confirmed by another sample; [ ] = dose if it differs, or a comment. Rows were chosen to be rich in hits. Some 7.5% of all compounds tested hit in one or more screens of this group. Unless noted, calls follow the shape of the dose curve; as a rule, active = well fitted curve in the direction sought with a large enough effect; inconclusive = small, poorly fitted or top-dose-only effect, or another doubt; inactive = no such curve, though single readings can be large; an effect the other way counts as inactive or inconclusive. % is scaled to controls: 0 for no effect and ±100 for the full control effect.

SMILES	FMDV inh	VACV Venus inh	HCV inh	HCMV inh	VACV mCherry inh	FBPA Giardia inh
O=C(N/N=C/c1cc([N+](=O)[O-])ccc1O)c1cccc2cc[nH]c12	-33.5%	·	?	-80.3*	·	8.6%
Nc1nnc(CCS(=O)(=O)c2ccc(Br)cc2)s1	5.7%	-5.6%	13.3%	-3.7	i	6.9%
CCn1c(=O)c2cc(C(=O)N(C)c3cc(Cl)c(OC)cc3OC)sc2c2ccccc21	-20.6%	-15.9%	·	2.2	-15.3%	·
Cc1cc(C)c(NC2=NCCS2)cc1C	-14.7%	-7.3%	·	-89.0*	-9.3%	·
Cc1cccc(NC(=O)COc2ccccc2C(=O)NC(C)c2ccccc2)c1 (centres undefined)	-18.4%	?	10µM*	·	-14.5%	·
Cc1c(NC(=O)c2nc3ccccc3nc2N2CCCCC2)cccc1[N+](=O)[O-]	50.4%	-2.1%	·	-9.0	-7.1%	·
CC(Oc1ccc(Cl)cc1)c1ccnn1S(=O)(=O)c1ccc(Cl)cc1 (centres undefined)	?	-24.3%	?	-20.2	-29.7%	-5.0%
Cc1ccc(-c2nc(SCC(=O)N3CCc4ccccc43)c3c(=O)n(C)c(=O)n(C)c3n2)cc1	-6.9%	-10.0%	·	-1.6	1.1%	·
Cc1ccc(C(=O)c2coc3ccc(O)c(Cl)c23)cc1	-14.4%	·	-9.6%	57.1	·	?
O=C(c1ccccc1)N1CC(=O)N2[C@H](CO)[C@@H](c3ccc(Br)cc3)[C@@H]2C1	·	·	·	-27.6	·	·
CCCOc1ccc(C(O)(CCC)CCN2CCCCC2)cc1 (centres undefined)	0.0%	-13.5%	8.91µM*	-17.0	-10.7%[1.46 µM]	-2.3%
CC(C)c1ccc(N2C(=O)/C(=C/N(C)C)SC2=S)cc1	0.9%	·	-2.9%	-60.1*	·	4.0%
Cc1ccc2c(c1)N(CC(=O)NCCCc1ccccc1)C(=O)c1cccnc1O2	?	6.6%	-21.5%	-61.7*	-8.1%	8.1%
Cc1ccccc1OCC(=O)Nc1cccc(C(=O)O)c1	3.98µM*	0.3%	0.9%	-19.5	3.4%	23.0%
Cc1cc(Br)c(NC(=O)CN(C)CCOc2ccccc2)c(Br)c1	-5.0%	·	?	-26.1	·	-3.7%
Cc1ccc2ncc(C(=O)c3ccc(C)c(C)c3)c(S(=O)(=O)c3ccc(F)cc3)c2c1	-15.9%	2.1%	·	-73.7*	-7.4%	·
O=C(CN1CCCC1c1cccs1)Nc1cc(S(=O)(=O)N2CCCC2)ccc1Cl (centres undefined)	-20.9%	-7.5%	?	2.7	i	·
CN(C)[C@H]1C(=O)C(C(=O)NCN2CCCC2)=C(O)[C@]2(O)C(=O)C3=C(O)c4c(O)cccc4[C@@](C)(O)[C@H]3C[C@@H]12	·	·	·	·	·	4.46µM*
CNCCc1cnc[nH]1	6.5%	-11.1%	·	·	-0.6%	-4.8%
CCOC(=O)c1c(C)[nH]c(CCC(=O)Nc2cc(Cl)ccc2OC)c1C	-25.1%	-13.1%	·	-12.9	-4.4%	·
COc1ccccc1-c1ccnc(-n2ncc(C(=O)NCCc3ccccn3)c2C)n1	28.1%	-15.4%	·	·	?	·
COc1cc(/C=C2/SC(=O)NC2=O)ccc1OC(=O)c1ccco1	-19.8%	-21.0%	2.1%	62.7	-26.5%	-24.0%
Cn1c(=O)c2c(SCC(=O)N3CCOCC3)nc(CC(C)(C)C)nc2n(C)c1=O	·	·	7.7%	·	·	-2.1%
COc1ccc2oc(C(=O)NCc3cc(OC)c(OC)cc3OC)c(C)c2c1	?	-11.8%	15.8µM*	-27.0	i	-2.1%
CC(=O)Nc1ccc(C(=O)N2CCCCC2c2cc(C(=O)NCc3cccnc3)no2)cc1 (centres undefined)	-0.8%	-9.6%	·	7.4	2.1%	·
COc1ccc(CNC(=O)O[C@]23C[C@H]4C(=O)N(c5ccccc5)C(=O)[C@H]4C[C@@]2(O)CN(S(=O)(=O)c2ccc(C)cc2)C3)cc1OC	-17.3%	-12.9%	·	-8.4	i	·
CC(NC(=S)NCc1ccc(F)cc1)C12CC3CC(CC(C3)C1)C2 (centres undefined)	-19.3%	-23.5%	-24.7%	-84.6*	?	0.1%
CCN1CCN(c2ccc(N3CCN(C(=O)c4ccc(Br)o4)CC3)nn2)CC1	-11.8%	-14.0%	13.8%	-24.8	-3.1%	·
COc1ccccc1CNCC(O)Cn1c2ccccc2c2ccccc21 (centres undefined)	?	·	11.2µM*	-99.2*	·	11.5%
O=C1c2ccc3c4c(ccc(c24)C(=O)N1NC(=O)C(F)(F)F)CC3	·	-3.8%	6.9%	-17.6	-1.3%	0.9%
